# Measured values taken from article PMC7862700, “An all-to-all approach to the identification of sequence-specific readers for epigenetic DNA modifications on cytosine”.
# Experiments:
# Assay in all cases: DAPPL (digital affinity profiling via proximity ligation, sequencing); 10 mM Tris-HCl pH 7.5, 50 mM NaCl, 1 mM DTT, 4% glycerol, room temperature, 30 min; GST-TFs on glutathione beads, 16-mer random dsDNA library, 0.1% formaldehyde crosslink after washing; high values mean tight binding
# Details in all cases: protein: recombinant; tags: N-terminal GST; dsDNA, one strand shown
# [1] = molecular target: ETV1 (Homo sapiens, UniProt P50549 1-477)
# Summary of the method: (§1)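 The binding signal reported is, for every hexamer, its read frequency for a factor over its read frequency for the tag-only sample. Reads came from pools of yeast-expressed, GST-fused human transcription factors on glutathione beads, barcoded with DNA and mixed with that sample, which were incubated with 200 nmole of a random double-stranded 16-mer DNA library in Tris/NaCl/DTT/glycerol buffer at room temperature for 30 min. After washing, the pools were crosslinked with 0.1% formaldehyde, proximity-ligated with BsaI/T4 ligase for 1 h at 37 °C, PCR-amplified and sequenced on an Illumina NextSeq500.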
# [2] = molecular target: T1, ERF (Homo sapiens, UniProt P50548 1-548)
# T1 sequence: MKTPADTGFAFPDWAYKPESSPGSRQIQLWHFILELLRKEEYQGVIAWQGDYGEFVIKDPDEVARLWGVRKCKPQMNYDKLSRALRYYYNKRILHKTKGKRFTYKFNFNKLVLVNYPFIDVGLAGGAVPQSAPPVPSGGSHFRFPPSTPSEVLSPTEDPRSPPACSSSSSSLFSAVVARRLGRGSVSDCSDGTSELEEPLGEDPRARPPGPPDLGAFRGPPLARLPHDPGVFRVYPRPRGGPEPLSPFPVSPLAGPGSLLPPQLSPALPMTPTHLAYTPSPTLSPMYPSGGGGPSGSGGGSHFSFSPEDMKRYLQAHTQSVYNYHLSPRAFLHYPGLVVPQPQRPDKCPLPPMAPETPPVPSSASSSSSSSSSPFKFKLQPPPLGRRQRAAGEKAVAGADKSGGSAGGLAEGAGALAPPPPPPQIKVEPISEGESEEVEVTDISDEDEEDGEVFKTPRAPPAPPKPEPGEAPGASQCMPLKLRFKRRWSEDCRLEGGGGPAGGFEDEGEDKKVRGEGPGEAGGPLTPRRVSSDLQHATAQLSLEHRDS
# Summary of the method: as §1
# [3] = molecular target: T2, ETV3L (Homo sapiens, UniProt Q6ZN32 1-361)
# T2 sequence: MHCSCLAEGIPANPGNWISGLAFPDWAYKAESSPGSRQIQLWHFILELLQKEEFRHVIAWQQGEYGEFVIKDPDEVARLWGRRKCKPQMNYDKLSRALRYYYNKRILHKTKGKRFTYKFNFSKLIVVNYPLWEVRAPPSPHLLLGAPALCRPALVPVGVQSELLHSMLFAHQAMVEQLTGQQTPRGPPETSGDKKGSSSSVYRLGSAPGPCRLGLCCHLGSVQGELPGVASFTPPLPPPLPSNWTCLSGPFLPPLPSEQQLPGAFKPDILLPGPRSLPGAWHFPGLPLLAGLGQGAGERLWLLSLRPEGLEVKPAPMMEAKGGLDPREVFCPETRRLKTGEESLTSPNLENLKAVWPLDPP
# Summary of the method: as §1
# [4] = molecular target: T3, ETS2 (Homo sapiens, UniProt P15036 1-469)
# T3 sequence: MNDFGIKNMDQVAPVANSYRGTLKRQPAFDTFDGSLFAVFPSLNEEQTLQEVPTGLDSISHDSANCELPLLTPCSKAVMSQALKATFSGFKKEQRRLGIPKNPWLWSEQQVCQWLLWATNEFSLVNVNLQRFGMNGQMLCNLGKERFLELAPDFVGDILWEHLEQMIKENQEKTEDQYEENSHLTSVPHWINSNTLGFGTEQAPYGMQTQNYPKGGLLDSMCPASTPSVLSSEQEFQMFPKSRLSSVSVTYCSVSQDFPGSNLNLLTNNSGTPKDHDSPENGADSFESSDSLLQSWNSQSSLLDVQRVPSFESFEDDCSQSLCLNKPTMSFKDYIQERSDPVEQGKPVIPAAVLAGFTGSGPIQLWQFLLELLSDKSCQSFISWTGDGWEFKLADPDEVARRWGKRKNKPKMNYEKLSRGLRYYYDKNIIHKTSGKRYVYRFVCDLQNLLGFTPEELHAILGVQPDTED
# Summary of the method: as §1
# [5] = molecular target: T4, SPDEF (Homo sapiens, UniProt O95238 1-335)
# T4 sequence: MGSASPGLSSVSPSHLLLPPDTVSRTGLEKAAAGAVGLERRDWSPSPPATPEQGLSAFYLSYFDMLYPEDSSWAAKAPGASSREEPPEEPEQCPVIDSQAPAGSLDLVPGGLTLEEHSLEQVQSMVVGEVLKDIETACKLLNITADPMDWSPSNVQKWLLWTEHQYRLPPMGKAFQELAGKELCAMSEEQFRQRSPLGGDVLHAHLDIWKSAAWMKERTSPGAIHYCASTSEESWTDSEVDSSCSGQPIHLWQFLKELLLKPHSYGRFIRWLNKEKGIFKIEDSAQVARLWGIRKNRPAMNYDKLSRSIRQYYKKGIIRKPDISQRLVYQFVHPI
# Summary of the method: as §1
# [6] = molecular target: T5, ETV7 (Homo sapiens, UniProt Q9Y603 1-341)
# T5 sequence: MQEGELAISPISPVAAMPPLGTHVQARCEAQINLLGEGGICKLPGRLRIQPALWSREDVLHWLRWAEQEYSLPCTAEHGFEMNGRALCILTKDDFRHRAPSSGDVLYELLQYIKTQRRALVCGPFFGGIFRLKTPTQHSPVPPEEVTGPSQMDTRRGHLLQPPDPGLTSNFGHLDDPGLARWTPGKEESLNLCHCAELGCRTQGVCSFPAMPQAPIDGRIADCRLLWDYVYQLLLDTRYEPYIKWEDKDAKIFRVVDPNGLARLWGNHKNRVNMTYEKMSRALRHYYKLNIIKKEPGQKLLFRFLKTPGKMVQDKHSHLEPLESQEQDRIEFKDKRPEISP
# Summary of the method: as §1
# [7] = molecular target: T6, ELF5 (Homo sapiens, UniProt Q9UKW6-2 1-255)
# T6 sequence: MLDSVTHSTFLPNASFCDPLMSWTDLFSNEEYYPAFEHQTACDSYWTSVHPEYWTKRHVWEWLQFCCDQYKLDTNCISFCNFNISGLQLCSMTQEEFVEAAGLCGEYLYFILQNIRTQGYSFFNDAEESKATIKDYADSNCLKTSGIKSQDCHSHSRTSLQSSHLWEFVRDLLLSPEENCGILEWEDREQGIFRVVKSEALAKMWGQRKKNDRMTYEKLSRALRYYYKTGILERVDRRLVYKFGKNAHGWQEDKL
# Summary of the method: as §1
# [8] = molecular target: T7, ETV3 (Homo sapiens, UniProt P41162-2 1-143)
# T7 sequence: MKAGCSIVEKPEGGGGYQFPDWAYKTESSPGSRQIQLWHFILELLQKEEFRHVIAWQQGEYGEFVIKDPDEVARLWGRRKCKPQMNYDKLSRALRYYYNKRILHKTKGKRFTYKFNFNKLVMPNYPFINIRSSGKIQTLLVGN
# Summary of the method: as §1
# [9] = molecular target: ETV6 (Homo sapiens, UniProt P41212 1-452)
# Summary of the method: as §1
# Chain of ETV1 (P50549 whole entry, the tested form may be a part): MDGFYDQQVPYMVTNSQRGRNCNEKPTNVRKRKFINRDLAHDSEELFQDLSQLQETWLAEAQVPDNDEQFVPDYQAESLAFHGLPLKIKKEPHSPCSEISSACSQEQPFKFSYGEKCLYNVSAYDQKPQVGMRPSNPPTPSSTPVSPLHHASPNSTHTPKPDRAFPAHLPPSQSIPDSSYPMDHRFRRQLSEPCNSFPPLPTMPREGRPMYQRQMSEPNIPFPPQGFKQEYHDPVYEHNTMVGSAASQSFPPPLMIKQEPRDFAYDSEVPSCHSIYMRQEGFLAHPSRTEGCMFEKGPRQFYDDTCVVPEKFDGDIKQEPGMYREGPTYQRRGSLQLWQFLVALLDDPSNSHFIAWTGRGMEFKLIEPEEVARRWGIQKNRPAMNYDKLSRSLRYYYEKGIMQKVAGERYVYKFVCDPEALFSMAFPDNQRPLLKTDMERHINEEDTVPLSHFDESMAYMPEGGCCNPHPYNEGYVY
# Chain of ETV6 (P41212 whole entry): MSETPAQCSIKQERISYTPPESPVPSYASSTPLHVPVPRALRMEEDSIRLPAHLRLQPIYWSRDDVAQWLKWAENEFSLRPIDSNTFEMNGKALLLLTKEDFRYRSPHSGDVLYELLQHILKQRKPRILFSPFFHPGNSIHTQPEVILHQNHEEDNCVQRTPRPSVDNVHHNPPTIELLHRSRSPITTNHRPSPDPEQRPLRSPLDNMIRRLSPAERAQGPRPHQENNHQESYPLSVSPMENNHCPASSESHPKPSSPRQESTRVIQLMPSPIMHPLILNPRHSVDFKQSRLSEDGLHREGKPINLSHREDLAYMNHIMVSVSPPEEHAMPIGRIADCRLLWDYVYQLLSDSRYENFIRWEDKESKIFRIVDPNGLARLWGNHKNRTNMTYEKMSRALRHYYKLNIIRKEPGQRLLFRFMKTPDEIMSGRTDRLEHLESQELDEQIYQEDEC
sequence,measurement,setting,value
CCCTTC,binding signal,[1],"1.51 fold enrichment (6-mer frequency, TF over GST control)"
same,binding signal,[2],"1.25 fold enrichment (6-mer frequency, TF over GST control)"
same,binding signal,[3],"1.44 fold enrichment (6-mer frequency, TF over GST control)"
same,binding signal,[4],"1.37 fold enrichment (6-mer frequency, TF over GST control)"
same,binding signal,[5],"1.38 fold enrichment (6-mer frequency, TF over GST control)"
same,binding signal,[6],"1.43 fold enrichment (6-mer frequency, TF over GST control)"
same,binding signal,[7],"1.62 fold enrichment (6-mer frequency, TF over GST control)"
same,binding signal,[8],"1.34 fold enrichment (6-mer frequency, TF over GST control)"
same,binding signal,[9],"1.5 fold enrichment (6-mer frequency, TF over GST control)"
